The source made the active and inactive calls. No rule for the calls is given here.
test: C difficile toxins, biochemical counterscreen, UDPG substrate absence, confirmatory dose response (AID 720650); details: series mostly up to 19.5 µM; activity change, negative = inhibition: at the top concentration

SMILES | activity change, negative = inhibition | AC50
Cc1noc(/C=C/c2ccccc2F)c1S(=O)(=O)N1CCC(C(=O)N2CCN(C)CC2)CC1 | -4.2% (inactive) | 
COc1cc(/C=N/Nc2ccccn2)ccc1O |  | > 39 µM (inactive)
O=C(O)c1cc(NS(=O)(=O)c2ccc(NC3CCCCC3)c([N+](=O)[O-])c2)cc(C(=O)O)c1 | 0.165% (inactive) | 
FC(F)(F)c1cc(CCN2CCNC[C@H]2Cc2cccc3ccccc23)cc(C(F)(F)F)c1 |  | 19.9 µM (active)
CCNC(=O)C[C@@H]1CC[C@H]2[C@H](COc3ccc(NC(C)=O)cc3C(=O)N2C)O1 | 6.46% (inactive) | 
CCOC(=O)c1sc2nc(OCCN3CCOCC3)cc(C)c2c1N | -9.12% (inactive) | 
CNC(=O)C[C@H]1CC[C@@H]2[C@H](COc3ccc(NC(=O)c4ccc(OC)cc4)cc3C(=O)N2C)O1 |  | > 39 µM (inactive)
CN1C(=O)C(c2nnc(Nc3cccc4ccccc34)s2)C2CC1(C)Oc1ccccc12 (configuration not stated) | -14.1% (inactive) | 
CCn1cc(C(=O)O)c(=O)c2cc(F)c(N3CCN(C(=S)NC(=O)c4ccccc4Br)CC3)cc21 | -9.77% (inactive) | 
CCC(CO)[n+]1c(C)cc(/C=C2\Sc3ccccc3N2Cc2ccccc2)cc1C (configuration not stated) |  | 3.4 µM (active)
COc1ccc(C(=O)N2CCOCC2)cc1S(=O)(=O)N1CCCc2ccccc21 | -11.2% (inactive) | 
CCOC(=O)c1nnn(-c2nonc2N)c1-c1ccc(F)cc1 | -4.63% (inactive) | 
Cc1ccc2c(c1)/C(=C/c1ccccc1C)C(=O)N2 | -14.1% (inactive) | 
CCS(=O)(=O)c1ccc2oc(Nc3ccc(C(C)(C)C)cc3)nc2c1 | -6.91% (inactive) | 
O=c1onc(-c2ccccc2)n1Cc1ccc([N+](=O)[O-])cc1 | -8.73% (inactive) | 
Cc1cc(C)c(C)c(S(=O)(=O)N2CCCCC2C(=O)O)c1C (configuration not stated) |  | > 39 µM (inactive)
CCC(C)NC(=O)CSc1nc2cc(S(=O)(=O)N3CCOCC3)ccc2n1CC (configuration not stated) | -1.61% (inactive) | 
O=c1[nH]c(CN2CCOCC2)nc2cc(Cl)ccc12 | 6.24% (inactive) | 
NC(=O)c1ccc2c(=O)c(O)c(-c3cc(Cl)c(N)c(Cl)c3)[nH]c2c1 | -2.89% (inactive) | 
CCn1c(=S)[nH]c2c(=O)n(C)c(=O)n(C)c21 |  | 13.2 µM (active)
COc1ccc(N2CCN(CCNC(=O)Nc3cc(Cl)ccc3OC)CC2)cc1 | -14.5% (inactive) | 
Cc1ccc(C(=O)OCC(=O)c2cc(C)n(CC3CCCO3)c2C)cc1 (configuration not stated) | 13.3% (inactive) | 

Source: PubChem BioAssay AID720650 (Broad Institute, 2013)
